Out of some 39,000 compounds screened, about 1,500 (3.8%) were called active. Many of the other results were omitted from the sample, so actives are more common in it than they were.
Test system: HSkMC (human skeletal muscle cells)
Assay: cytotoxicity call (relative viability < 0.9)
Conditions: 10 µM

| Structure (SMILES) | cytotoxicity call |
| --- | --- |
| C[C@@H]1CN([C@H](C)CO)C(=O)c2c(c3ccccc3n2C)-c2ccccc2CO[C@H]1CN(C)C(=O)c1cc(Cl)cc(Cl)c1 | active |
| CCc1ccccc1C(=O)N1CCC[C@@H](Cn2cc(C(C)(C)N)nn2)C1 | inactive |
| C[C@@H]1CN([C@H](C)CO)C(=O)Cc2cc(NC(=O)Cc3ccccc3)ccc2O[C@H]1CN(C)Cc1ccc(Cl)c(Cl)c1 | inactive |
| CC[C@@H](C)N[C@H]1CCS(=O)(=O)C1 | inactive |
| CCOC(=O)c1c(CNCCN(CC)CC)n(-c2ccccc2)c2cc(Br)c(OC)cc12 | inactive |
| CC(=O)N1CCN(C(=O)Cc2ccc(S(C)(=O)=O)cc2)C[C@@H](O)C1 | inactive |
| C[C@@H]1CN([C@H](C)CO)C(=O)c2cccc(NC(=O)NC3CCCCC3)c2O[C@H]1CN(C)Cc1ccc(C(F)(F)F)cc1 | inactive |
| CC(C)NC(=O)N(C)C[C@@H]1OCCCC[C@@H](C)Oc2ccc(NC(=O)CCCCCC(=O)Nc3ccccc3N)cc2C(=O)N([C@H](C)CO)C[C@H]1C | inactive |
| O=C(Nc1ccc(F)cc1)N[C@@H]1C[C@@H]2O[C@H](CO)CC[C@@H]2O[C@@H]1CCc1ccc(-c2ccccc2)cc1 | inactive |
| C[C@H]1CN([C@@H](C)CO)C(=O)c2cc(-c3ccc(C(=O)N(C)C)cc3)cnc2O[C@@H]1CN(C)C(=O)c1ccncc1 | inactive |
| Cn1cc(-c2[nH]c3cc(NC(=O)[C@H](N)C4CCCCC4)cc4c3c2C=NNC4=O)cn1 | active |
| NC(=O)NCC#Cc1ccc2c(c1)[C@]1(C(=O)N2)[C@H](C(=O)N2CCN(c3ncccn3)CC2)[C@H]2C(=O)O[C@H](c3ccccc3)[C@H](c3ccccc3)N2[C@@H]1c1ccc(OCCO)cc1 | inactive |
| CN1C(=O)c2cc(NC(=O)C3CCOCC3)ccc2OC[C@@H]2O[C@@H](CC(=O)NCc3ccccc3F)CC[C@@H]21 | inactive |
| COCCOC(=O)C1=C(C)NC(C)=C(C(=O)OC(C)C)C1c1cccc([N+](=O)[O-])c1 (centres undefined) | inactive |
| C[C@H](CO)N1C[C@H](C)[C@@H](CN(C)Cc2ccc(C(=O)O)cc2)OCCCC[C@H](C)Oc2ccc(NC(=O)Nc3ccccc3)cc2C1=O | inactive |
| CCC(=O)N(C)C[C@H]1Oc2ncc(C#C[C@@H](C)O)cc2C(=O)N([C@H](C)CO)C[C@@H]1C | inactive |
| CCOC(=O)c1ccc(NC(=S)N[C@@H](NC(=O)c2ccc(Br)cc2)C(Cl)(Cl)Cl)cc1 | active |
| C[C@H](CO)N1C[C@H](C)[C@@H](CN(C)Cc2ccc(C(F)(F)F)cc2)OCCCC[C@H](C)Oc2ccc(NC(=O)Cc3ccccc3)cc2C1=O | active |
| CON=C(C(=O)NC1C(=O)N2C(C(=O)OCOC(=O)C(C)(C)C)=C(C=Cc3scnc3C)CSC12)c1csc(N)n1 (centres undefined) | inactive |
| CN1CCN(C(=O)C[C@H]2CC[C@@H]3[C@H](COC[C@@H](O)CN3C(=O)Nc3ccc4c(c3)OCO4)O2)CC1 | inactive |
| C[C@@H]1CN([C@H](C)CO)C(=O)c2cccc(NC(=O)Nc3ccc4c(c3)OCO4)c2O[C@H]1CN(C)Cc1ccc(Oc2ccccc2)cc1 | active |
| C[C@@H]1CCCCO[C@H](CN(C)C(=O)c2ccncc2)[C@H](C)CN([C@H](C)CO)C(=O)c2cc(NS(=O)(=O)c3cn(C)cn3)ccc2O1 | inactive |

| Structure (SMILES) | cytotoxicity call |
| --- | --- |
| O=C(C[C@H]1C=C[C@@H](NC(=O)c2cccc(F)c2)[C@H](CO)O1)NCCN1CCCC1 | inactive |
| COC1=C(OC)C(=O)C(CCCCCCCCCCO)=C(C)C1=O | active |
| CCCN(C)C[C@H]1OCCCC[C@H](C)Oc2ccc(NC(=O)Nc3ccc(C(F)(F)F)cc3)cc2C(=O)N([C@@H](C)CO)C[C@H]1C | inactive |
| C[C@@H]1CN([C@H](C)CO)C(=O)c2cccc(NC(=O)Nc3cccc4ccccc34)c2O[C@@H]1CN(C)C(=O)NC1CCCCC1 | inactive |
| COc1ccc(S(=O)(=O)N(C)C[C@H]2OCc3cnnn3CCCC(=O)N([C@H](C)CO)C[C@@H]2C)cc1 | inactive |
| C[C@H]1CN([C@@H](C)CO)C(=O)c2cc(C#Cc3ccncc3)cnc2O[C@@H]1CN(C)S(=O)(=O)c1ccccc1F | inactive |
| C[C@@H]1CCCCO[C@@H](CN(C)Cc2ccc3c(c2)OCO3)[C@H](C)CN([C@H](C)CO)C(=O)c2cc(NC(=O)Nc3ccc4c(c3)OCO4)ccc2O1 | inactive |
| C[C@@H]1CCCCO[C@@H](CN(C)C(=O)Cc2ccccc2)[C@H](C)CN([C@@H](C)CO)C(=O)c2cc(NC(=O)CCC(F)(F)F)ccc2O1 | inactive |
| COc1ccc2c3c([nH]c2c1)[C@@H](CO)N(C[C@]13CCN(CC1)CC1CCCC1)C(=O)Nc1cccc(c1)F | inactive |
| CN1CCCCC[C@@H]1C(=O)O | inactive |
| C[C@H](CO)N1C[C@H](C)[C@H](CN(C)S(C)(=O)=O)Oc2ccc(NC(=O)C3CCCCC3)cc2CC1=O | inactive |
| Nc1nc(=O)n([C@@H]2CS[C@H](CO)O2)cc1F | inactive |
| COCCOC(=O)N1C(=O)[C@@]2(c3cc(C#Cc4ccc(OC)cc4)ccc31)[C@H](c1ccc(OCCO)cc1)N1[C@H](c3ccccc3)[C@H](c3ccccc3)OC(=O)[C@H]1[C@@H]2C(N)=O | inactive |
| C[C@@H]1CN([C@@H](C)CO)C(=O)c2cccc(NS(=O)(=O)c3ccc(F)cc3)c2O[C@H]1CN(C)C(=O)Nc1cccc2ccccc12 | active |
| C[C@@H]1CN([C@@H](C)CO)C(=O)c2cc(NC(=O)Nc3ccc(C(F)(F)F)cc3)ccc2O[C@@H](C)CCCCO[C@@H]1CN(C)S(=O)(=O)c1cccs1 | inactive |
| CS(=O)(=O)O.CSc1ccc2c(c1)C(N1CCN(C)CC1)Cc1ccccc1S2 (centres undefined) | active |
| COCCOC(=O)N1C(=O)[C@@]2(c3cc(C#Cc4ccc(OC)cc4)ccc31)[C@H](c1ccc(O)cc1)N1[C@H](c3ccccc3)[C@H](c3ccccc3)OC(=O)[C@H]1[C@@H]2C(=O)NC[C@H](O)c1ccccc1 | inactive |
| N[C@@H](CC(=O)O)c1cccc([N+](=O)[O-])c1 | inactive |
| C[C@@H]1CN([C@@H](C)CO)C(=O)c2cc(NC(=O)Nc3ccc(F)cc3)ccc2O[C@@H]1CN(C)Cc1ccc(C(F)(F)F)cc1 | active |
| COc1ccccc1C(=O)Nc1ccc2c(c1)C(=O)N(C)[C@@H]1CC[C@@H](CC(=O)NCc3ccc(Cl)c(Cl)c3)O[C@H]1CO2 | active |
| C[C@H](CO)N1C[C@H](C)[C@H](CN(C)S(C)(=O)=O)Oc2ccc(NS(=O)(=O)c3ccc(F)cc3)cc2C1=O | inactive |
| C[C@@H]1CCCCO[C@@H](CN(C)C(=O)CCC(F)(F)F)[C@@H](C)CN([C@@H](C)CO)C(=O)c2cc(NC(=O)Nc3ccccc3)ccc2O1 | inactive |

Reference: the antibiotic and cytotoxicity screens of Wong et al. (2023)
